# Data: PubChem BioAssay AID1159580 (chemical genetic matrix, 2015)
# “And” between values parts separate entries of the source, which are not always exact repeats. Equal entries are not always repeated. Out of some 5,500 compounds screened, about 2,000 (36%) were called active. Not shown: some 18% with an inconclusive outcome. This is one part of the list. Unmarked numbers belong to inactive results. Cut-off read from the data, not from the text of the source: active = normalized growth mostly below about 0.91 (no sharp cut-off); inconclusive = no clear call, values can overlap the other calls; inactive = mostly above about 0.92.
# Experiment: chemical genetic growth profiling, strain panel (AID 1159580);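 note: tested at 20 µM; growth read once vehicle control cultures reached saturation at 30 °C; 1 = growth at the plate median or of vehicle wells; lower values mean less growth of the strain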
# Details: S. cerevisiae deletion strains, growth OD
compound,measurement,setting,value
COc1ccc2cc([C@H](C)C(=O)O)ccc2c1,normalized growth,"locus YAL013W, strain DEP1, active compounds read low",1
same,normalized growth,"locus YAL021C, strain ccr4, active compounds read low",0.943
same,normalized growth,"locus YAL026C, strain drs2, active compounds read low",0.961
same,normalized growth,"locus YAL030W, strain snc1, active compounds read low",0.981
same,normalized growth,"locus YAL040C, strain CLN3, active compounds read low",1.07
same,normalized growth,"locus YBL061C, strain skt5, active compounds read low",0.984
same,normalized growth,"locus YBR009C, strain hhf1, active compounds read low",0.98
same,normalized growth,"locus YBR021W, strain FUR4, active compounds read low",0.958
same,normalized growth,"locus YBR023C, strain chs3, active compounds read low",0.987
same,normalized growth,"locus YBR171W, strain sec66, active compounds read low",0.963
same,normalized growth,"locus YBR229C, strain ROT2, active compounds read low",1
same,normalized growth,"locus YBR231C, strain swc5, active compounds read low",0.996
same,normalized growth,"locus YBR279W, strain paf1, active compounds read low",0.967
same,normalized growth,"locus YCL011C, strain gbp2, active compounds read low",0.98
same,normalized growth,"locus YCL016C, strain dcc1, active compounds read low",0.993
same,normalized growth,"locus YCL029C, strain bik1, active compounds read low",0.999
same,normalized growth,"locus YCL061C, strain MRC1 (second series), active compounds read low",0.994
same,normalized growth,"locus YCL061C, strain MRC1, active compounds read low",0.974
same,normalized growth,"locus YCL069W, strain vba3, active compounds read low",0.968
same,normalized growth,"locus YCR088W, strain abp1, active compounds read low",0.972
same,normalized growth,"locus YDL005C, strain med2, active compounds read low",0.96
same,normalized growth,"locus YDL035C, strain GPR1, active compounds read low",0.984
same,normalized growth,"locus YDL040C, strain nat1, active compounds read low",0.973
same,normalized growth,"locus YDL074C, strain BRE1, active compounds read low",0.989
same,normalized growth,"locus YDL101C, strain DUN1, active compounds read low",1.02
same,normalized growth,"locus YDL134C, strain PPH21, active compounds read low",1
same,normalized growth,"locus YDL185W, strain tfp1, active compounds read low",0.957
same,normalized growth,"locus YDL192W, strain arf1, active compounds read low",0.985
same,normalized growth,"locus YDR001C, strain nth1, active compounds read low",0.98
same,normalized growth,"locus YDR069C, strain doa4, active compounds read low",0.963
same,normalized growth,"locus YDR101C, strain arx1, active compounds read low",1.01
same,normalized growth,"locus YDR137W, strain rgp1, active compounds read low",0.932
same,normalized growth,"locus YDR150W, strain NUM1, active compounds read low",1.01
same,normalized growth,"locus YDR159W, strain sac3, active compounds read low",0.926
same,normalized growth,"locus YDR162C, strain NBP2, active compounds read low",0.99
same,normalized growth,"locus YDR195W, strain ref2",0.932
same,normalized growth,"locus YDR297W, strain sur2, active compounds read low",0.978
same,normalized growth,"locus YDR318W, strain mcm21, active compounds read low",0.996
same,normalized growth,"locus YDR334W, strain swr1, active compounds read low",0.961
same,normalized growth,"locus YDR335W, strain msn5, active compounds read low",0.988
same,normalized growth,"locus YDR363W, strain ESC2, active compounds read low",0.979
same,normalized growth,"locus YDR388W, active compounds read low",0.998
same,normalized growth,"locus YDR392W, strain spt3, active compounds read low",0.842
same,normalized growth,"locus YDR502C, strain sam2, active compounds read low",0.964
same,normalized growth,"locus YEL003W, strain gim4, active compounds read low",0.951
same,normalized growth,"locus YEL037C, strain rad23, active compounds read low",0.958
same,normalized growth,"locus YEL061C, strain CIN8 (second series), active compounds read low",0.964
same,normalized growth,"locus YEL061C, strain CIN8, active compounds read low",1
same,normalized growth,"locus YER002W, strain NOP16, active compounds read low",0.969
same,normalized growth,"locus YER015W, strain faa2, active compounds read low",0.978
same,normalized growth,"locus YER016W, strain bim1, active compounds read low",0.976
same,normalized growth,"locus YER110C, active compounds read low",0.992
same,normalized growth,"locus YER111C, strain swi4, active compounds read low",0.966
same,normalized growth,"locus YER155C, strain BEM2 (second series), active compounds read low",0.964
same,normalized growth,"locus YER155C, strain BEM2, active compounds read low",0.975
same,normalized growth,"locus YER167W, strain BCK2, active compounds read low",0.986
same,normalized growth,"locus YFR010W, strain ubp6, active compounds read low",0.959
same,normalized growth,"locus YGL078C, strain dbp3, active compounds read low",0.957
same,normalized growth,"locus YGL086W, strain mad1, active compounds read low",0.98
same,normalized growth,"locus YGL167C, strain pmr1, active compounds read low",0.977
same,normalized growth,"locus YGL173C, strain kem1, active compounds read low",0.97
same,normalized growth,"locus YGL227W, strain vid30, active compounds read low",0.98
same,normalized growth,"locus YGL240W, strain doc1, active compounds read low",0.962
same,normalized growth,"locus YGL248W, strain PDE1, active compounds read low",1
same,normalized growth,"locus YGL253W, strain hxk2, active compounds read low",0.985
same,normalized growth,"locus YGR078C, strain PAC10, active compounds read low",1
same,normalized growth,"locus YGR135W, strain pre9, active compounds read low",0.984
same,normalized growth,"locus YGR229C, strain SMI1, active compounds read low",0.999
same,normalized growth,"locus YGR252W, strain gcn5, active compounds read low",0.933
same,normalized growth,"locus YHR013C, strain ard1, active compounds read low",0.928
same,normalized growth,"locus YHR027C, strain rpn1, active compounds read low",0.971
same,normalized growth,"locus YHR030C, strain SLT2, active compounds read low",1.01 and 0.896
same,normalized growth,"locus YHR079C, strain IRE1 (second series), active compounds read low",1
same,normalized growth,"locus YHR079C, strain IRE1, active compounds read low",0.881
same,normalized growth,"locus YHR094C, strain hxt1, active compounds read low",0.986
same,normalized growth,"locus YHR129C, strain ARP1, active compounds read low",1.01
same,normalized growth,"locus YHR142W, strain chs7, active compounds read low",0.965
same,normalized growth,"locus YHR200W, strain rpn10, active compounds read low",0.982
same,normalized growth,"locus YIL066C, strain RNR3, active compounds read low",1.01
same,normalized growth,"locus YIL073C, strain SPO22, active compounds read low",1.03
same,normalized growth,"locus YIL125W, strain kgd1, active compounds read low",0.93 (active)
same,normalized growth,"locus YIR030C, strain dcg1, active compounds read low",0.995
same,normalized growth,"locus YJL092W, strain hpr5, active compounds read low",0.959
same,normalized growth,"locus YJL095W, strain BCK1 (second series), active compounds read low",0.987
same,normalized growth,"locus YJL095W, strain BCK1, active compounds read low",1.04 and 0.918
same,normalized growth,"locus YJL115W, strain asf1, active compounds read low",0.96
same,normalized growth,"locus YJL129C, strain trk1, active compounds read low",0.9
same,normalized growth,"locus YJL134W, strain LCB3, active compounds read low",1
same,normalized growth,"locus YJL154C, strain vps35, active compounds read low",0.976
same,normalized growth,"locus YJL164C, strain tpk1, active compounds read low",0.967
same,normalized growth,"locus YJL166W, strain qcr8, active compounds read low",0.97
same,normalized growth,"locus YJL168C, strain set2, active compounds read low",0.991
same,normalized growth,"locus YJL187C, strain SWE1 (second series), active compounds read low",1.02
same,normalized growth,"locus YJL187C, strain SWE1, active compounds read low",0.972
same,normalized growth,"locus YJR043C, strain POL32, active compounds read low",0.981
same,normalized growth,"locus YJR066W, strain TOR1, active compounds read low",0.845
